The values that follow come from PubChem BioAssay (NCI).

SMILES strings stand for the structures. The panel holds about 79,000 compounds, 15% with a hit somewhere; the sample as a whole holds those more often. Values without a mark were called inactive. Activity calls are given as the source filed them. Cut-off read from the data, not from the text of the source: active = growth inhibition above about 70%; inactive = the rest.

Test [1] can be described thus: NCI Yeast Anticancer Drug Screen. Data for the rad50 strain (AID 155).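 Note: 0% = growth of vehicle-only cultures of the same strain.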 Conditions: S. cerevisiae rad50 strain growth inhibition, active compounds read high. The method in brief:
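Cells are treated with compound, grown, and their growth is then scored against vehicle-only cultures of the same repair-deficient yeast strain.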

Test [2] in a line: NCI Yeast Anticancer Drug Screen. Data for the mec2-1 strain (AID 157). Particulars: S. cerevisiae mec2-1 strain, active compounds read high. The method in brief: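 Vehicle-treated cultures served as reference for growth inhibition of compound-exposed mec2-1 yeast.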
A short description of test [3]: NCI Yeast Anticancer Drug Screen. Data for the sgs1 mgt1 strain (AID 161).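 Note: 0% = growth of cultures given vehicle only.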 Particulars: S. cerevisiae sgs1 mgt1 strain, active compounds read high. The essentials: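 Mutant yeast exposed to compound; growth scored against vehicle-only wells.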
Test [4] can be described thus: NCI Yeast Anticancer Drug Screen. Data for the cln2 rad14 strain (AID 165).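 Note: 0% = growth equal to vehicle treated cultures.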 Conditions: S. cerevisiae cln2 rad14 strain, active compounds read high. The method in brief: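 Each compound was tested on cln2 rad14 yeast. Inhibition of growth was calculated against vehicle-exposed controls.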
Test [5] is described as follows: NCI Yeast Anticancer Drug Screen. Data for the bub3 strain (AID 167). Particulars: S. cerevisiae bub3 mutant strain, active compounds read high. The essentials: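 Part of a panel of yeast mutants defective in DNA damage repair or cell cycle regulation. Each strain is grown with compound, and inhibition is calculated relative to solvent-treated cultures.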
The nature of test [6]: NCI Yeast Anticancer Drug Screen. Data for the mlh1 rad18 strain (AID 175). Conditions: S. cerevisiae mlh1 rad18 strain growth inhibition, active compounds read high. The method in brief: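 Vehicle-treated cultures served as the reference for growth inhibition in a yeast strain carrying DNA damage repair alterations exposed to each compound.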
The mark [7] stands for this setting: at 5.0 µM (retest, dose inferred, filed as 0.5).
The mark [8] stands for this setting: at 50.0 µM (retest, dose inferred, filed as 5.0).

In the case of `Cc1ccc(SSCCCS(=O)O)cc1`, the growth inhibition in test [1] (setting [7]) was -1%; in test [1] (setting [8]), -93%; in test [1] (at 50.0 µM) it was 61.1%; in test [2] (setting [7]), -3%; in test [2] (setting [8]), 60%; in test [2] (at 50.0 µM), 50.7%. Further, the growth inhibition in test [3] (setting [7]) is 6%; in test [3] (setting [8]), 78% (active); in test [3] (at 50.0 µM) it was 83.8% (active); in test [4] (setting [7]), -12%; in test [4] (setting [8]) it was 41%; in test [4] (at 50.0 µM), 60.1%. Moreover, the growth inhibition in test [5] (setting [7]) was 4%; in test [5] (setting [8]), 82% (active); in test [5] (at 50.0 µM), 66.3%; in test [6] (setting [7]) it was 3%; in test [6] (setting [8]), 66%; in test [6] (at 50.0 µM), 75.2% (active).
Take `O=S(Nc1ccccc1Br)c1ccccc1` (configuration not stated): the growth inhibition in test [1] (setting [7]) is -4%; in test [1] (setting [8]), 10%; in test [1] (at 50.0 µM), 22.2%; in test [2] (setting [7]), -2%; in test [2] (setting [8]), 16%; in test [2] (at 50.0 µM), 24.1%. The growth inhibition was -3% in test [3] (setting [7]); 21% in test [3] (setting [8]); 59.2% in test [3] (at 50.0 µM); 1% in test [4] (setting [7]); 12% in test [4] (setting [8]); -3.25% in test [4] (at 50.0 µM). Moreover, the growth inhibition in test [5] (setting [7]) is -4%; in test [5] (setting [8]), 34%; in test [5] (at 50.0 µM), 16.9%; in test [6] (setting [7]), -4%; in test [6] (setting [8]) it was 45%; in test [6] (at 50.0 µM), 44.8%.
`CN1C(C)(C)CC(O)(C#N)CC1(C)C`: the growth inhibition in test [1] (setting [7]) was 4%; in test [1] (setting [8]), 99% (active); in test [1] (at 50.0 µM) it was 98.6% (active); in test [2] (setting [7]) it was 2%; in test [2] (setting [8]), 99% (active); in test [2] (at 50.0 µM), 99.7% (active). For the same compound, the growth inhibition in test [3] (setting [7]) was 1%; in test [3] (setting [8]), 99% (active); in test [3] (at 50.0 µM), 99.3% (active); in test [4] (setting [7]) it was -6%; in test [4] (setting [8]), 97% (active); in test [4] (at 50.0 µM), 99.2% (active). Moreover, the growth inhibition in test [5] (setting [7]) was -7%; in test [5] (setting [8]), 99% (active); in test [5] (at 50.0 µM), 99.5% (active); in test [6] (setting [7]) it was 12%; in test [6] (setting [8]), 99% (active); in test [6] (at 50.0 µM), 99.4% (active).
As for `Clc1cc(Cl)c(OCCOCCI)c(Cl)c1`, the growth inhibition in test [1] (setting [7]) is 0%; in test [1] (setting [8]), 13%; in test [1] (at 50.0 µM), 28.1%; in test [2] (setting [7]), 2%; in test [2] (setting [8]) it was 12%; in test [2] (at 50.0 µM), 9.15%. Moreover, the growth inhibition in test [3] (setting [7]) is 1%; in test [3] (setting [8]), 11%; in test [3] (at 50.0 µM), 16.1%; in test [4] (setting [7]) it was 1%; in test [4] (setting [8]), -25%; in test [4] (at 50.0 µM), 14.4%. For the same compound, the growth inhibition was 10% in test [5] (setting [7]); 42% in test [5] (setting [8]); 48% in test [5] (at 50.0 µM); -3% in test [6] (setting [7]); 5% in test [6] (setting [8]); 34% in test [6] (at 50.0 µM).
For the compound `CCOC(=O)N/N=C/c1ccc([N+](=O)[O-])o1`, the growth inhibition in test [1] (setting [7]) is 11%; in test [1] (setting [8]) it was 61%; in test [1] (at 50.0 µM), 89.9% (active); in test [2] (setting [7]), 2%; in test [2] (setting [8]) it was 35%; in test [2] (at 50.0 µM), 81.8% (active). Further, the growth inhibition in test [3] (setting [7]) was 3%; in test [3] (setting [8]), 62%; in test [3] (at 50.0 µM) it was 92.2% (active); in test [4] (setting [7]) it was 1%; in test [4] (setting [8]) it was 19%; in test [4] (at 50.0 µM), 52%. Also, the growth inhibition in test [5] (setting [7]) was 17%; in test [5] (setting [8]), 77% (active); in test [5] (at 50.0 µM) it was 82.1% (active); in test [6] (setting [7]) it was 17%; in test [6] (setting [8]), 78% (active); in test [6] (at 50.0 µM), 94% (active).
`CCCCCCOC(=O)C(N)Cc1ccc(OC)cc1` (configuration not stated): the growth inhibition was 5% in test [1] (setting [7]); 21% in test [1] (setting [8]); 39.2% in test [1] (at 50.0 µM); 7% in test [2] (setting [7]); 29% in test [2] (setting [8]); 40.5% in test [2] (at 50.0 µM). Moreover, the growth inhibition was 6% in test [3] (setting [7]); 42% in test [3] (setting [8]); 56.2% in test [3] (at 50.0 µM); 2% in test [4] (setting [7]); 17% in test [4] (setting [8]); 32.4% in test [4] (at 50.0 µM). The growth inhibition is 5% in test [5] (setting [7]); 80% (active) in test [5] (setting [8]); 52% in test [5] (at 50.0 µM); -1% in test [6] (setting [7]); 43% in test [6] (setting [8]); 48.1% in test [6] (at 50.0 µM).
Regarding `CC(=O)N(C(C)=O)C1=C2c3ccccc3N(S(=O)(=O)c3ccccc3)C2n2c(=O)n(-c3ccccc3)c(=O)n2C1` (configuration not stated), the growth inhibition in test [1] (setting [7]) is 11%; in test [1] (setting [8]) it was 64%; in test [1] (at 50.0 µM), 69.9%; in test [2] (setting [7]) it was -5%; in test [2] (setting [8]), 46%; in test [2] (at 50.0 µM) it was 46.8%. In addition, the growth inhibition was -1% in test [3] (setting [7]); 66% in test [3] (setting [8]); 75.7% (active) in test [3] (at 50.0 µM); -26% in test [4] (setting [7]); 61% in test [4] (setting [8]); 63.7% in test [4] (at 50.0 µM). Also, the growth inhibition in test [5] (setting [7]) is 0%; in test [5] (setting [8]) it was 56%; in test [5] (at 50.0 µM) it was 58.6%; in test [6] (setting [7]), -10%; in test [6] (setting [8]), 35%; in test [6] (at 50.0 µM), 55.7%.
Regarding `CCOC(=O)/C(=C\c1ccc(C)cc1)C(C)=O`, the growth inhibition in test [1] (setting [7]) was 19%; in test [1] (setting [8]), 89% (active); in test [1] (at 50.0 µM) it was 91.1% (active); in test [2] (setting [7]), -19%; in test [2] (setting [8]) it was 97% (active); in test [2] (at 50.0 µM) it was 91.8% (active). Also, the growth inhibition in test [3] (setting [7]) was 24%; in test [3] (setting [8]) it was 95% (active); in test [3] (at 50.0 µM) it was 93.1% (active); in test [4] (setting [7]), 5%; in test [4] (setting [8]), 89% (active); in test [4] (at 50.0 µM), 84.7% (active). In addition, the growth inhibition was 33% in test [5] (setting [7]); 98% (active) in test [5] (setting [8]); 91.2% (active) in test [5] (at 50.0 µM); 22% in test [6] (setting [7]); 96% (active) in test [6] (setting [8]); 90.7% (active) in test [6] (at 50.0 µM).
As for `C=C1CC2(CCOc3ccccc32)OC1=O` (configuration not stated), the growth inhibition in test [1] (setting [7]) is 6%; in test [1] (setting [8]), 70% (active); in test [1] (at 50.0 µM) it was 80.5% (active); in test [2] (setting [7]), 17%; in test [2] (setting [8]) it was 91% (active); in test [2] (at 50.0 µM), 89.1% (active). Besides, the growth inhibition in test [3] (setting [7]) was 12%; in test [3] (setting [8]) it was 92% (active); in test [3] (at 50.0 µM) it was 95% (active); in test [4] (setting [7]) it was 5%; in test [4] (setting [8]) it was 60%; in test [4] (at 50.0 µM) it was 18.6%. The growth inhibition in test [5] (setting [7]) is 4%; in test [5] (setting [8]), 86% (active); in test [5] (at 50.0 µM) it was 88.3% (active); in test [6] (setting [7]), 17%; in test [6] (setting [8]) it was 89% (active); in test [6] (at 50.0 µM), 91% (active).
